Assay results published in PubChem BioAssay AID1422 (Emory University Molecular Libraries Screening Center, 2008).
Several values for one entry are separate records, joined by “and”; a condition that tells them apart may be missing. Identical values can stand only once. Out of some 260,000 compounds screened, about 1,300 (0.5%) were called active. This is one part of a sample in which actives are shown more often than they occur.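 The calls were made as follows: active = percent inhibition above 40 after rounding to a whole number; inactive = the rest.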 The source holds several records for some structures; these can differ, active in one and inactive in another.

Target: Prostaglandin E2 receptor EP2 subtype (Homo sapiens) (UniProt P43116)
Sequence (P43116 whole entry, looked up): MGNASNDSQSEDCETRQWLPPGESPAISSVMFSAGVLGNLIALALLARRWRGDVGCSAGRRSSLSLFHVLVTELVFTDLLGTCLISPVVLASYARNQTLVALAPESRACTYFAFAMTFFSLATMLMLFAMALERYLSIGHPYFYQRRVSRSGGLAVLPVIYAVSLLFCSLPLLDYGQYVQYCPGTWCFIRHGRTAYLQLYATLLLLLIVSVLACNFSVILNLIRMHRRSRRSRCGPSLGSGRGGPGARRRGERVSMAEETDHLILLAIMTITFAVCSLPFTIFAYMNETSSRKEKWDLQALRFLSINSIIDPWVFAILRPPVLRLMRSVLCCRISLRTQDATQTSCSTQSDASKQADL
Assay: blockers of PGE2-driven EP2 cAMP signalling – TR-FRET cAMP, C6 glioma cells, primary screen (AID 1422);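 also: rat C6 glioma host cells with rolipram phosphodiesterase inhibitor present; the protocol text gives 20 µM as final concentration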
Conditions: C6 glioma cells expressing human EP2, cAMP TR-FRET; at 25 µM; stronger effect = higher value; cells stimulated with saturating PGE2

inhibition, active:
CC(C)(C)NCC[C@@H](O)c1cc(C(F)(F)F)nc2c(C(F)(F)F)cccc12 48.9%, COC(=O)C1=C(C)NC2=C(C(=O)c3ccccc32)C1c1ccc(-c2ccc(C(=O)O)cc2)o1 (centres undefined) 42.5%, NC1(C(=O)OCc2ccccc2)CCCC1 42.6%, O=C(c1ccc([N+](=O)[O-])cc1)[C@@H](Br)[C@@H](Br)c1ccnc2ccccc12 99.4%, C=CCOc1cccc(C2C(C(=O)c3ccc(C)o3)=C(O)C(=O)N2c2nnc(C)s2)c1 (centres undefined) 45.8%, Clc1ccc(Nc2nc3nonc3n3nnnc23)cc1 91.1%, Cc1c(O)c(Br)c(C)c(O)c1Br (tested in a mixture with another compound) 105%, O=C(O)c1c(Br)c(Br)c(Br)c(Br)c1C1c2ccc(O)cc2Oc2cc(O)ccc21 46.5%, O=c1[nH]c2ccccc2n2c(-c3ccccc3)nnc12 82.1%, COc1cccc(/C=N/Nc2cc(C)nc(-c3ccccc3O)n2)c1O 39.9%, C[C@H]1O[C@@H](CC(=O)O)Cc2c1c(O)c1c(O)cc(-c3cc(=O)c4c(=O)c5c(c(=O)c=4c3=O)C[C@H](CC(=O)O)O[C@@H]5C)c(O)c1c2O 41.5%, COc1ccc(NS(=O)(=O)c2ccc(NC(=S)NC(=O)/C=C/c3ccc(C)cc3)cc2)nn1 63.2%, CCN1/C(=C/c2ccc3ccc(C)cc3[n+]2CC)Sc2ccccc21 49.2%, O=C(O)[C@@H]1CS[C@]2(CCCN(Cc3ccccc3)C2)N1 46.7%, Fc1ccc2[nH]c3c(N4CCSCC4)ncnc3c2c1 59.2%, ClC(Cl)(Cl)C(N1CCN(c2ccccc2)CC1)N1CCN(c2ccccc2)CC1 46.7%, Cc1cc2c(cc1C)NC1=C(N2)O[C@H](c2c[nH]c3ccc(COc4ccccc4)cc23)C1=O 56.3%

inhibition, 90.2% (active) and 26.4% (inactive):
CCc1ccc2nc3sc(C(=O)Nc4nnc(CC)s4)c(N)c3cc2c1

inhibition, inactive:
O=C(Nc1cccnc1)c1ccc(Cl)c([N+](=O)[O-])c1 3.46%, CC(=O)Nc1ccc(S(=O)(=O)Nc2nc(-c3ccc(C(C)(C)C)cc3)cs2)cc1 4.4%, N#CSc1ccc(N2CCCCC2)cc1 6.1%, CC1CCN(c2nc3c(c(=O)[nH]2)CCN(Cc2ccc(C(F)(F)F)cc2)C3)CC1 6.96%, COc1ccc2cc(C#N)c(SCC(=O)Nc3ccccc3Br)nc2c1 27%, COc1ccc(C(O)CN2CCC(O)(c3ccc4c(c3)OCO4)CC2)cc1 (centres undefined) 6.32%, O=C(NC1CCN(Cc2ccccc2)CC1)c1c(F)cccc1F 2.64%, CC1CCc2c(sc3ncn4c(SCC(=O)N5CCc6ccccc65)nnc4c23)C1 (centres undefined) 16.8%, CNc1ncnc2c1ncn2[C@@H]1O[C@H](CO)[C@H](O)C1O (some centres undefined) 13.5%, CCCc1nc2ccccc2n1CC(O)COc1ccc(F)cc1 (centres undefined) 10.9%, Cc1ccc(SCCC(=O)Nc2cc(C)on2)cc1 1.47%, Cc1ccc(NC(=O)CSc2nnc(-c3ccncc3)n2C2CCCCC2)c(C)c1 15.8%, O=C1c2cccc3cccc(c23)C(=O)N1c1ccc(N2C(=O)c3cccc4cccc(c34)C2=O)cc1 9.96%, CN(C)CCCNC(=O)C(=O)Nc1ccc2c(c1)OCO2 13.4%, COC(=O)c1ccc(-n2nnnc2SCC(=O)NCc2cccs2)cc1 10.1%, CC(C)(C)NC(=O)Cn1nnc(-c2ccc(N)cc2)n1 7.5%, COc1ccc(CNC(=O)CCSc2nc(-c3ccco3)cc(C(F)(F)F)n2)cc1 9.17%, CCN1CCN(C(=O)Nc2cccc(Cl)c2)CC1 10.7%, CC1CCN(C(=O)CSc2nc3ccccc3n2Cc2ccccc2)CC1 11.6%, COC(=O)c1c(NC(=O)Cc2cccs2)sc(C(=O)Nc2cccc(Cl)c2)c1C 8.6%, CCCC(NC(=O)c1csc(C(C)=O)c1)c1ccc2c(c1)OCCO2 (centres undefined) 9.91%, COc1ccc(C2(O)CCN(CCN3CCCCC3)CC2)c(OC)c1 12.5%, COc1ccc(N(Cc2cc3cc(OC)ccc3[nH]c2=O)S(C)(=O)=O)cc1 6.17%, Cc1c(NC(=O)c2cc(-c3ccc(Cl)s3)nc3ccccc23)c(=O)n(-c2ccccc2)n1C 13.1%, Cc1nc(NC(=O)c2sc3nc4c(C)cccc4cc3c2N)sc1C 19.7%, COc1ccc(NS(=O)(=O)c2ccc(NC(=O)C(C)(C(F)(F)F)C(F)(F)F)cc2)nn1 14.1%, COc1ccccc1OCC(O)Cn1c(=N)n(C)c2ccccc21 (centres undefined) 8.65%, CCOc1cc(-c2cc(-c3ccc(OC)cc3)nc(N)c2C#N)ccc1O 13.6% and 5.97%, COCCn1c(N2CCCC2)nc2c1c(=O)n(C)c(=O)n2C 7.42%, Cc1ccc(-n2ccc(=O)c(C(=O)O)n2)cc1 11.4%, CC(Nc1nc(N2CCOCC2)nc2ccccc12)c1ccccc1 (centres undefined) 7.73%, COc1ccc2[nH]c3ccc(OC)cc3c2c1 6.17%, Cc1sc(NC(=O)Cn2c(=O)sc3ccccc32)c(C#N)c1C 7.54%, CCCN1/C(=C/c2ccc3ccccc3[n+]2CC)Sc2cc(NC(C)=O)ccc21 13.2%, CC(C)(C)c1cnnn1-c1ccc(S(N)(=O)=O)cc1 3.83%, CC(C)(C)NCC(O)COc1cccc2[nH]c(=O)[nH]c12 (centres undefined) 13.5% and 12.7%, O=C(O)CC1=C(Nc2ccccc2)C(=O)N(c2ccccc2)C1c1ccc(Cl)cc1 (centres undefined) 5.93%, COc1ccc2[nH]c(=S)cc(C)c2c1 7.37%, COC(=O)c1c(NC(=O)c2cccc(C)c2)sc(C(=O)Nc2cccc(OC)c2)c1C 7.04%, Cc1cccc2c(=O)c(C(=O)NN)c[nH]c12 5.35%, CC1(C)CC2CC(C)(CN2C(=O)c2ccc(Cl)cc2)C1 (centres undefined) 13.4%, COc1ccc(-c2cc(C(F)(F)F)nc(SCCC(=O)N3CCCCC3C)n2)cc1 (centres undefined) 12.1%, COc1ccc2c(c1)NC1(CCN(C(=O)c3cnsc3)CC1)c1cccn1-2 9.97%, Cc1nc2c(c(=O)[nH]1)CCN(C(=O)Cn1c3ccccc3c3ccccc31)C2 7.09%, CN(C)c1ncc(CN2CCC(O)(c3ccccc3F)CC2)cn1 5.6%, CCn1cc(C(=O)N2CCC(n3c(C)nc4sc(C)c(C)c4c3=O)CC2)cn1 -0.97%, COc1ccccc1C1(NC(=O)c2snnc2C)CCCC1 10.4%, CCOc1ccc(-n2nnnc2SCC(=O)Nc2ccc(C)c(NC(=O)CC)c2)cc1 10.6%, CCOC(=O)c1cnc2[nH]c3ccccc3n2c1=O 4.64%, Cc1ccc2c(c1)C(O)CC1(CCN(CC(O)c3ccc(F)c(F)c3)CC1)O2 (centres undefined) 8.77%, O=C(O)COc1c(Cl)cc(Cl)c2cccnc12 16.4%, CC(=O)Nc1ccc(-c2csc(NC=C3C(=O)OC(C)(C)OC3=O)n2)cc1 2.63%, CCN(CC)CCCN1C(=O)C(O)=C(C(=O)c2ccc(C)o2)C1c1ccccc1F (centres undefined) 13.9%, Cc1ccc(N(CC(=O)N2CCC(C(N)=O)CC2)S(C)(=O)=O)cc1C 15.2%, CCC(c1nnnn1C(C)(C)C)N(Cc1ccccc1)Cc1cc2ccc(C)cc2[nH]c1=O (centres undefined) 5.18%, CC(C)OCCCNC(=O)c1cc(Sc2ccc(F)cc2)nc2ccccc12 8.64%, C=C(C)Cn1c(N2CCC(C)CC2)nc2c1c(=O)[nH]c(=O)n2C 10.2%, Cc1[nH]c2ccc(-c3nnc(SCCC#N)n3C)cc2c1C 10.1%, Cn1c(=O)c2c([nH]c(=O)n2Cc2cccc3ccccc23)n(C)c1=O 11.4%, CCc1ccc2nc3sc(C(=O)NCc4ccc5c(c4)OCO5)c(N)c3cc2c1 13.9%, COc1ccc2c(c1)N(C)/C(=c1\s/c(=C3\SC(=S)N(C)C3=O)n(C)c1=O)S2 17.4%, COc1ccc(C(c2nnnn2C(C)(C)C)N2CCN(c3ccc(OC)cc3)CC2)cc1 (centres undefined) 10.7%, CCn1c(=O)n(CC)c2cc(CN(Cc3ccc(C)s3)CC(C)O)ccc21 (centres undefined) 1.95%, CCc1cc2cc3c(cc2nc1SCC(=O)Nc1ccccc1Br)OCCO3 8.66%, Cc1[nH]nc2c1C(c1ccc(OCC(=O)N3CCCC3)cc1)C(C#N)=C(N)O2 (centres undefined) 10.8%, COc1ccccc1NC(=O)c1sc(NC(=O)c2cccc(C)c2)c(C#N)c1C 11.9%, O=C(CSc1nnc(-c2ccccc2)o1)N1CCOCC1 8.71%, COc1ccc2[nH]c(=O)c(CN(CCCN(C)C)C(=S)Nc3ccccc3)cc2c1 9.95%, Cc1nn(CC(=O)Nc2cccc3ncccc23)c(=O)c2ccccc12 6.79%, CCOC(=O)CNC(=O)CSc1nnnn1-c1cc(C)ccc1C -1.57%, COc1cc(C2C(C(=O)c3ccc(C)o3)=C(O)C(=O)N2Cc2cccnc2)ccc1O (centres undefined) -0.43%
